# Where “and” joins values, the source holds several entries; their conditions need not be identical. Equal values may be shown once. Calls of active or inactive are those of the source.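 How the source made its calls, unless noted: active means compounds whose cell count with miR-34 switched on is under 0.7 times the count with it off; inactive means the rest.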 Where a SMILES comes first, the peptide text is derived from it. [ ]: non-standard residue; d: D form. pGlu = O=C1CC[CH](C(=O)O)N1; Thz = O=C(O)[CH]1CSCN1
# Legend:
# [1] = sensitizers of A549 cells to miR-34 induction, primary screen, imaging, A549 dox-inducible miR-34, nuclei and caspase counts (AID 1347080); details: A549 miR-34 inducible, Hoechst nuclei count, 48 h; further: test concentration not given here
# [2] = survival rescue of mitochondrial mutant cells in low glucose, primary screen, MELAS cybrids, Rieske KO mouse fibroblasts, CellTiter-Glo (AID 1508586;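 active means mean z-score across replicates of 1.96 or higher in either the MELAS or the Rieske mutant cell line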;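 further: test concentration not given here; z relative to plate mean and SD of compound and empty wells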)
# [3] = viability rescue of complex I mutant cybrids, primary screen, cell-based, galactose medium, ATP luminescence (AID 1645843;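 active means z-score of at least 1.8 in each of two replicates, scored against plate mean and spread of sample wells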;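 further: positive z means more ATP and so rescue of galactose-driven cybrid death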); details: complex I mutant cybrid cells, 72 h, stronger effect = higher value
# [4] = stronger effect = lower value, cell number ratio, induced over uninduced
# [5] = measured here: relative caspase fold change +Dox/-Dox
# [6] = measured here: total cells with miR-34 induction, stronger effect = lower value
# [7] = measured here: total cells without miR-34 induction
# [8] = MELAS cybrid survival, CellTiter-Glo 48 h, stronger effect = higher value
# [9] = Rieske KO mouse fibroblast survival, CellTiter-Glo 72 h
Structure (SMILES),"fold change [1, 4]","fold change [1, 5]","cell count [1, 6]","cell count [1, 7]","z-score [2, 8]","z-score [2, 9]",z-score [3]
O=C(Nc1ccc(I)cc1)NC1CCCCC1,0.864 (inactive),0.498,7960,9220,0.185 (inactive),-0.338,1.05 (inactive)
O=c1ccc2ccccc2[nH]1,0.871 (inactive),0.441,8280,9510,1.28 (inactive),0.0217,0.98 (inactive)
CCOC(=O)c1cc2ccc(O)cc2oc1=O,0.98 (inactive),0.374,10300,10500,0.534 (inactive),-0.345,0.595 (inactive)
Cc1cc(C(=O)Nc2ccc3c(c2)CC(=O)N3)c(C)o1,0.929 (inactive),1.42,9120,9820,-0.11 (inactive),-0.503,-0.465 (inactive)
CCOC(=O)C(CCc1ccccc1)NC(C)C(=O)N1C(C(=O)O)CC2CCCC21 (stereo unspecified),0.892 (inactive) and 0.893 (inactive),1.7 and 1.12,8500 and 7970,9530 and 8920,-0.00441 (inactive),0.321,0.52 (inactive)
Cc1csc2ncnc(-c3cccc4ncccc34)c12,0.896 (inactive),0.971,7440,8300,0.0854 (inactive),-0.504,-0.49 (inactive)
Fc1cccc(F)c1-c1nc2c(cnn2Cc2cccs2)[nH]1,0.88 (inactive),2.16,8590,9770,-0.231 (inactive),0.598,-0.555 (inactive)
CCn1ncc2[nH]c(-c3c(OC(C)C)ccc4ccccc34)nc21,0.906 (inactive),1.3,7700,8510,-0.33 (inactive),-0.482,0.5 (inactive)
Nc1[nH]c(=O)[nH]c(=O)c1N,0.894 (inactive),0.315,8900,9960,0.368 (inactive),0.648,0.84 (inactive)
Cc1nsc(NC(=O)N2CCCC(C)(O)C2)n1 (stereo unspecified),0.901 (inactive),0.878,9190,10200,-0.195 (inactive),-0.423,-0.565 (inactive)
Nc1ncc(Cc2ccccc2)s1,0.906 (inactive),0.514,8010,8850,-0.355 (inactive),-0.511,-0.26 (inactive)
c1ccc(-c2noc(-c3cccc4cccnc34)n2)nc1,0.892 (inactive),1.13,7790,8740,-0.283 (inactive),1.05,0.93 (inactive)
CC(=O)NCCc1ccc(S(N)(=O)=O)cc1,0.918 (inactive),0.641,7840,8540,0.668 (inactive),-0.256,-0.065 (inactive)
O=C(O)CSc1nc(-c2cccc(Cl)c2)no1,0.912 (inactive),0.254,8810,9660,0.659 (inactive),-0.279,0.49 (inactive)
O=C(Nc1ccccc1)c1ccn[nH]1,0.856 (inactive),0.232,7620,8910,-0.292 (inactive),0.207,0.49 (inactive)
C=CCn1cc(-c2nc3c([nH]2)c(-c2cccnc2)nn3C)c(C)n1,0.874 (inactive),0.787,8680,9940,-1.29,2.45,-0.47 (inactive)
CCN(CCc1ccccn1)C(=O)c1cc(-c2cnc(N)nc2)nc2c(C)cccc12,0.904 (inactive),1.79,8640,9560,-0.0572 (inactive),-0.177,0.51 (inactive)
FC(F)Oc1ccc(-c2nc3c(cnn3Cc3cccs3)[nH]2)cc1,0.844 (inactive),1.61,6520,7720,-0.426,2.02,1.1 (inactive)
Cc1ccc(NC(=O)C2CC23CCCCC3)cn1 (stereo unspecified),0.887 (inactive),0.564,8250,9300,-0.13 (inactive),-0.332,-0.27 (inactive)
C=CCNC(=O)c1cccnc1-c1ccc(OC)c2ncccc12,0.914 (inactive),1.9,9130,9990,-0.163 (inactive),-0.219,-0.545 (inactive)
COC(=O)CN1CCN(c2ncnc3sccc23)C(C)C1=O (stereo unspecified),0.854 (inactive),1.54,7880,9220,0.221 (inactive),0.142,-0.055 (inactive)
Nc1cccc(-c2cccc(OCc3ccccc3)c2)n1,0.803 (inactive),1.74,7230,9010,-0.19 (inactive),-0.156,-0.555 (inactive)

Structure (SMILES),"fold change [1, 4]","fold change [1, 5]","cell count [1, 6]","cell count [1, 7]","z-score [2, 8]","z-score [2, 9]",z-score [3]
COCC1CCCN(Cc2cccc(-c3nc(-c4cccnc4)cc(=O)[nH]3)c2)C1 (stereo unspecified),0.935 (inactive),1.11,8420,9010,-0.479 (inactive),0.644,0.175 (inactive)
O=C1CCC(C(=O)N2CSCC2C(=O)O)N1 (stereo unspecified) ([pGlu]-[Thz]-OH; configuration not given here),0.957 (inactive) and 1 (inactive),1.75 and 0.634,9270 and 8110,9680 and 8100,-0.302 (inactive),-0.109,0.45 (inactive)
CN(Cc1nc2ccc(Cl)cc2[nH]1)C(=O)c1n[nH]c2ccccc12,0.846 (inactive),1.41,6230,7360,-0.529 (inactive),0.953,1.46 (inactive)
CC(C)=CCn1cnc(=N)c2[nH]cnc21,0.911 (inactive),0.79,8970,9850,-0.546 (inactive),-0.741,1.17 (inactive)
O=C(O)c1ccc(-c2ccccc2Cl)o1,0.867 (inactive),0.416,7840,9050,-0.894 (inactive),0.4,0.53 (inactive)
COc1ccc(CN2CCN(c3nccc(-c4cn(C)nc4C)n3)CC2=O)cc1,0.778 (inactive),1.57,4640,5960,4.51 (active),2.53,-0.37 (inactive)
CC(=O)[C@]1(O)Cc2c(O)c3c(c(O)c2C(OC2CC(N)C(O)C(C)O2)C1)C(=O)c1ccccc1C3=O (stereo partly specified),0.995 (inactive) and 0.89 (inactive),0.907 and 1.04,734 and 2090,738 and 2350,2.4 (active),-0.525,-1.88 (inactive)
CCn1ncc(NC(=O)Cn2ccc(-c3ncnn3C)n2)n1,0.85 (inactive),1.24,8780,10300,0.204 (inactive),-0.374,-0.5 (inactive)
Cc1nsc(NC(=O)NC2CCc3ccccc3C2)n1 (stereo unspecified),0.899 (inactive),1,3190,3550,-0.269 (inactive),-0.339,1.48 (inactive)
Nc1ccc(CCC(=O)O)cc1,0.96 (inactive),0.255,9320,9710,0.558 (inactive),-0.0102,1.27 (inactive)
O=C1CN(C(=O)Nc2nncs2)CCN1Cc1cccc(F)c1,0.896 (inactive),1.07,9320,10400,0.315 (inactive),-0.441,-0.53 (inactive)
CCN(CC)C(=O)c1c(NC(=O)c2cccs2)sc2c1CCCC2,1.02 (inactive),0.802,1650,1620,0.194 (inactive),0.0357,-0.49 (inactive)
CCCn1ncc(-c2ccnc(NC3CC(C)(C)NC(C)(C)C3)n2)c1C,0.919 (inactive),0.965,8450,9200,0.278 (inactive),0.593,0.33 (inactive)
CC1(C)CC(=O)c2sc(N3CCOCC3)nc2C1,0.909 (inactive),0.788,8160,8970,0.786 (inactive),-0.0343,0.025 (inactive)
Cc1ccccc1-n1cc(-c2ccnc(NCCC3(O)CCN(C)CC3)n2)cn1,0.797 (inactive),1.49,8470,10600,0.152 (inactive),-0.0851,-0.43 (inactive)
O=S(=O)(O)c1cccc2cccc(Nc3ccccc3)c12,0.946 (inactive),0.486,8990,9500,-0.258 (inactive),-0.0194,0.715 (inactive)
O=C(O)COc1cccc2ccccc12,0.847 (inactive),0.59,7750,9150,-0.276 (inactive),0.135,0.555 (inactive)
Cc1cc(-c2csc(Nc3ccc(C(=O)O)c(O)c3)n2)ccc1F,0.849 (inactive),0.325,8200,9650,2.38 (active),-0.525,1.02 (inactive)
CCSCCNc1nccc(-c2cn(C)nc2C)n1,0.861 (inactive),2.06,8420,9770,-0.242 (inactive),0.458,-0.585 (inactive)
CC(C)(C)C(=O)Nc1ccc2c(c1)CC(=O)N2,0.817 (inactive),1.77,8370,10200,0.0898 (inactive),0.0111,-0.52 (inactive)
c1ccc(-c2ncc(-c3ccn[nH]3)s2)cc1,0.881 (inactive),0.808,8010,9090,2.65 (active),-0.462,-0.185 (inactive)
